Compounds with a hit are over-represented: about 9.4% of the library has one in this group of screens.
Rab9 prom act – qHTS Assay for Rab9 Promoter Activators; Huh7 Rab9 promoter-luciferase reporter, luminescence, 24 h; Potency, µM (titrated, usually from 9.22 µM), without a hit: at the highest dose activation, negative = inhibition, hits mostly activators; 320,000 tested, 2.8% active; note: % of control where 0% means no effect; nearly all actives have a fitted effect of over 60% in size
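Cells were plated at 1500 per well in reduced-serum medium with 10% FBS and left 2 h. Compound in DMSO was then added for 24 h at 37 °C. Reporter signal was read by luminescence after 10 min with luciferase detection reagent.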
ELG1 genotoxic – qHTS screen for small molecules that induce genotoxicity in human embryonic kidney (HEK293T) cells expressing luciferase-tagged ELG1; Potency, µM (series often up to 46 µM), for inactives: at the top dose activity change, positive = activation, usual class: activators; HEK293T ELG1-luciferase reporter, luminescence, 16 h; 330,000 tested, 1.3% active; note: % of control where 0% means no effect; nearly all actives have a fitted effect of over 60% in size
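Cells (2,000/well) expressing the ELG1-luciferase fusion are dosed by pin tool and kept 16 hr at 37 °C, 5% CO2. Signal comes from ONE-Glo luciferase reagent after 30 min at room temperature.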
FLuc modulator – qHTS profiling assay for firefly luciferase inhibitor/activator using purifed enzyme and Km concentrations of substrates (counterscreen for miR-21 project). purified FLuc, Km substrates, luminescence inhibition. Potency, µM (top dose mostly 57.5 µM), for the others: at the highest dose activity change, negative = inhibition, most hits filed as inhibitors. 360,000 tested, 6.9% active. Luciferin 4-monooxygenase (Photinus pyralis), P08659;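 note: plate controls were vehicle for no effect and reference inhibitor for full effect; nearly all actives have a fitted effect of over 55% in size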
Target sequence (P08659 whole entry, looked up): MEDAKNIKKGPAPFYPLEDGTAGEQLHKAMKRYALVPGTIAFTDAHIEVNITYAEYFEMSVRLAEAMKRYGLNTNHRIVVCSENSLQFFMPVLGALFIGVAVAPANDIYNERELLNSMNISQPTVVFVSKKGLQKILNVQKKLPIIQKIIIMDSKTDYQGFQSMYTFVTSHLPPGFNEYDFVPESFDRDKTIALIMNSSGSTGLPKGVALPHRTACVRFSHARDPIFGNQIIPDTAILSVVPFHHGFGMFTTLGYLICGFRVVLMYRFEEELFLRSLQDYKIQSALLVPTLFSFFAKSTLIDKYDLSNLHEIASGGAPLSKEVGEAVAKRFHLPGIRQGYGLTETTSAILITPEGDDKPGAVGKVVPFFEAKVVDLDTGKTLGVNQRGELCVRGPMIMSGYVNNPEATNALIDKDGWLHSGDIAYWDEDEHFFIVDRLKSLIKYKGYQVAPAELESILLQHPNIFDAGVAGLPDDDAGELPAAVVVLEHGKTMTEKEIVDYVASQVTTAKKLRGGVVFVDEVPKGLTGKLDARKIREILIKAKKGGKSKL
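Purified P. pyralis luciferase (10nM final) with 10uM D-luciferin and 10uM ATP (Km levels) in 50mM Tris acetate pH 7.5, 10mM Mg acetate, 0.01% Tween-20, 0.05% BSA; qHTS 6-point titration, ~60 µM downward; luminescence read.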
NPC1 prom act – qHTS Assay for NPC1 Promoter Activators; 320,000 tested, 2.4% active; Huh7 NPC1 promoter luciferase reporter, 24 h; Potency, µM (series often up to 9.22 µM), inactives show top-dose activation, actives largely listed as activators; AID 485313, 2010; note: % of control where 0% means no effect; nearly all actives have a fitted effect of over 60% in size
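Cells: Huh7 expressing luciferase under the NPC1 promoter, 1500/well. Seeded 2 h, compound added, incubated 24 h at 37 °C. Luciferase reagent, 10 min ambient, then luminescence.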
ELG1 DNA repair – qHTS screen for small molecules that inhibit ELG1-dependent DNA repair in human embryonic kidney (HEK293T) cells expressing luciferase-tagged ELG1; HEK293T ELG1-luciferase reporter, luminescence, 16 h; DNA damage induced by 5-fluorouridine; Potency, µM (top dose mostly 46.1 µM), inactives show top-dose activity change, negative = inhibition, usual class: inhibitors; 330,000 tested, 2.3% active; AID 504467, 2011; note: % is set by controls: 0 for no effect and ±100 for the full control effect; nearly all actives have a fitted effect of over 55% in size
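5-Fluorouridine DNA damage + compound/DMSO, 2,000 cells/well, 16 h, 37 °C/5% CO2. ONE-Glo, 30 min RT, luminescence. Readout = decrease in reporter signal.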
SMN2 splice enh – qHTS Assay for Enhancers of SMN2 Splice Variant Expression; HEK293 SMN2-luciferase splicing reporter, luminescence, 30-36 h; Potency, µM (series often up to 46.1 µM), for the others: at the top dose activity change, positive = activation, hits mostly activators; 210,000 tested, 2.8% active; AID 1458, 2008; note: % of control where 0% means no effect; nearly all actives have a fitted effect of over 55% in size
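qHTS luciferase splicing reporter: luminescence rises when SMN2 exon 7 is included in transfected HEK293 cells. Compound exposure lasted 30-36 h at 37C, with 4.5 mM final sodium butyrate as control, followed by a ONE-Glo read.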
Starred values were filed as active, the others as inactive; ? = inconclusive; / = not tested or not shown; [ ] = remark or other dose. Calls come from the whole dose curve; as a rule, active = well fitted curve in the direction sought with a large enough effect; inconclusive = small, poorly fitted or top-dose-only effect, or another doubt; inactive = no such curve, though single readings can be large; an effect the other way counts as inactive or inconclusive. Potency is the fitted concentration of half-maximal effect.

SMILES	Rab9 prom act	ELG1 genotoxic	FLuc modulator	NPC1 prom act	ELG1 DNA repair	SMN2 splice enh
Nc1nc(-c2ccc(NC(=O)c3ccco3)cc2)cs1	0.79µM*	?	0.67µM*	0.71µM*	?	/
CCCCN(c1ccccc1)c1ncnc(N)c1[N+](=O)[O-]	-1%	-13%	-1%	8%	2.6µM*	-18%
Cc1nn(-c2ccccc2)c(Cl)c1/C=N/NC(=O)CNC(=O)c1ccccc1Cl	7%	-3%	19µM*	6%	?	4%
Cc1cc(/C=N/NC(=O)c2cccs2)c(C)n1-c1ccccc1	0.79µM*	?	0.085µM*	0.63µM*	?	?
COc1cc(NC(=O)c2ccccc2)cc(OC)c1	?	?	19µM*	6.3µM*	?	?
CCCN(CCC)c1nn2c(=O)c(C(=O)NCc3cc(Br)ccc3OC)cnc2s1	/	/	-15%	/	/	/
O=C(NC(=S)Nc1ccc2c(c1)OCCO2)c1cccc(Br)c1	3.2µM*	?	11µM*	3.2µM*	?	13µM*
COc1ccc(N2CCN(S(=O)(=O)c3ccc(C4CCCCC4)cc3)CC2)cc1	/	/	-6%	/	/	8%
N#C/C(=N\Nc1ccc(Cl)cc1)C(=N)N1CCCCC1	/	5%	1.7µM*	0.4µM*	?	?
Cn1cccc1C(=O)N1CCC2(CCCN(c3ccccc3)C2)CC1	/	/	/	/	/	-12%
COc1ccc(N(C)S(=O)(=O)c2cccc(C(=O)Nc3cccc(C(=O)NC4CC4)c3)c2)cc1	-5%	-5%	1%	-1%	21µM*	/
O=C(O)CCCN1C(=O)/C(=C/C=C/c2ccco2)SC1=S	-1%	4%	27µM*	-2%	0%	/
Cc1c(C(=O)NC2CCOC2)oc2c(F)cccc12 (stereo not drawn)	2.5µM*	18%[9.26 µM]	11µM*	2.2µM*	?	/
COc1ccc(/C=C/C(=O)c2ccccc2O)cc1CN1CCOCC1	2%	-9%	-3%	-3%	?	-12%
Cc1ccc(NC(=O)c2ccc(OC(=S)N3CCOCC3)cc2)cc1	2µM*	?	-12%	?	?	2%
NNc1nc(-c2ccccc2)cs1	16%	?	?	14%	-9%	-48%
O=C(Nc1cccc2cccnc12)c1ccc2c(c1)OCCO2	?	?	12µM*	11%	?	27%
C(=N\Nc1nn2cnnc2c2ccccc12)/c1ccco1	-4%	4%	-12%	0%	21%	-28%
Cn1c(N2CCCC2)nc2c1c(=O)n(Cc1ccc(Cl)cc1)c(=O)n2C	1%	-5%	-1%	-6%	21µM*	-26%
Cc1cccn2c(=O)nc(SCC(=O)c3ccc(Cl)cc3)nc12	-6%	?	1%	-3%	?	/
COc1ccc(-c2csc(Nc3cccc(C)n3)n2)cc1	0.89µM*	4.6µM*	2.7µM*	0.89µM*	?	/
CC(=O)Nc1ccc(-c2csc(NCc3ccccc3)n2)cc1	?	?	19µM*	22%	?	17%
COc1ccc(-c2csc3ncnc(Nc4ccc(OC)c(OC)c4)c23)cc1	/	/	3%	/	/	/
CS(=O)(=O)c1ccc(-c2cccc(NC(=O)COc3ccccc3)c2)nn1	0%	8%	-17%	1%	17%	/
COc1ccc(CCNC(=O)c2cc3ccccn3n2)c(OC)c1OC	4%	4%	1%	-5%	0%	-24%
SMILES	Rab9 prom act	ELG1 genotoxic	FLuc modulator	NPC1 prom act	ELG1 DNA repair	SMN2 splice enh
COc1cc2cc(C(=O)Nc3ccccc3)c(N)nc2cc1OC	-1%	0%	12µM*	2%	-13%	-7%
O[C@@H](C1=C/C(=C\c2ccncc2)c2ccccc21)c1ccncc1	/	/	/	/	/	-29%[9.22 µM]
COc1ccc(/C=C/C(=O)O)cc1S(=O)(=O)N1CCc2ccccc2C1	3%	-3%	-6%	1%	?	-5%
COc1cccc2sc(N(Cc3cccnc3)C(=O)C3CCCCC3)nc12	/	/	-2%	/	/	/
O=C(NNC(=S)Nc1ccccc1)NNC(=S)Nc1ccccc1	1%	-5%	6%	-14%	-5%	3%
COc1ccc(CCNC(=O)C2CCN(c3nc4ccccc4nc3C(F)(F)F)CC2)cc1OC	/	/	1%	/	/	/
O=C(/C=C/c1ccc(-c2ccc(F)cc2)o1)N1CCCC1	3.2µM*	?	13µM*	2.8µM*	?	/
C(=N\Nc1nc2ccccc2[nH]1)/c1ccc2c(c1)OCO2	2µM*	?	7.6µM*	1.6µM*	?	13µM*
CCN(CC)c1ccc(/C=N\NC(N)=O)cc1	4%	16%	?	-4%	?	2%
CC(=O)OCC(=O)c1c[nH]c2ccccc12	0%	1%	-16%	4%	-8%	-1%
CC1CCN(c2ccc(C(=O)NCCc3ccccc3)cn2)CC1	?	15%	24µM*	?	?	?
O=C(NCCO)c1ccc(-c2nnc(Nc3ccc(OC(F)(F)Cl)cc3)c3ccccc23)cc1	/	/	1%	/	/	-92%
CCn1c2ccccc2c2cc(CN3CCN(Cc4ccc(Cl)cc4)CC3)ccc21	/	/	2%	/	/	-10%
O=C(COc1cccc(Cl)c1)N1CCC(c2nc3ccccc3s2)CC1	/	/	-12%	/	/	/
Cc1ccnc(N2CCC(C(=O)Nc3ccc4c(c3)OCCO4)CC2)n1	14%	3%	?	1%	10%	/
Cc1ccc(O)c(NC(=O)c2ccco2)c1	18%	11%	6µM*	?	?	16µM*
COc1ccc(C(=O)c2oc3ccc(OC)cc3c2NC(C)=O)cc1	1%	4%	-2%	-1%	6%	0%
CCn1c(C(=O)Nc2ccccc2C(=O)OC)cc2sc(Cl)cc21	/	/	3%	/	/	-9%
Cc1ccc(N2CCN(C(=O)CCS(=O)(=O)c3cc4c(cc3Cl)NC(=O)CO4)CC2)c(C)c1	/	/	-3%	/	/	/
CCc1ccc(NC(=O)COCc2cc(-c3ccc(F)cc3)on2)cc1	/	/	-4%	/	/	12%
CC(=O)Oc1ccc(/C=C2/CCc3ccccc3C2=O)cc1	15%	?	0.6µM*	-4%	?	/

Screening data: PubChem BioAssay, National Center for Advancing Translational Sciences (NCATS)
